Measured values: PubChem BioAssay (EPA / NIEHS)
“And” between values parts separate entries of the source, which are not always exact repeats. Equal entries are not always repeated. The source holds several records for some structures; these can differ, active in one and inactive in another. The source made the active and inactive calls. Rule for the calls: active = hit-call score of the fitted dose curve at least 0.9, where 1 is the maximum; inactive = score below 0.9.

Legend:
Conditions in all cases: primary human HUVEC with PBMC; actives raise or lower the signal
[1] = read-out: Interleukin-1 alpha (IL1a), IL1A (gene 3552); assay: BSK_LPS_IL1a: BioMAP Diversity Plus: LPS Assay for Interleukin-1 alpha (IL1a) Biomarker Activity (AID 2283080)
How it was run: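 Primary human HUVEC and PBMC co-culture stimulated with LPS is dosed and harvested at 24 h. Both increases and decreases in ELISA-measured IL-1a are scored relative to DMSO.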

[2] = read-out: Monocyte Chemoattractant Protein-1 (MCP1), CCL2 (gene 6347); assay: BSK_LPS_MCP1: BioMAP Diversity Plus: LPS Assay for Monocyte Chemoattractant Protein-1 (MCP1) Biomarker Activity (AID 2283081);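 for AC50: secreted MCP-1 protein quantified by ELISA in culture supernatant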
How it was run: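 Values derive from bidirectional fitting against DMSO of ELISA-measured MCP-1 in a human primary endothelial and mononuclear cell co-culture, 24 h after chemical addition under LPS activation.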

[3] = BSK_LPS_PGE2: BioMAP Diversity Plus: LPS Assay for Prostaglandin E2 (PGE2) Biomarker Activity (AID 2283082);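 for AC50: secreted prostaglandin E2 measured by ELISA in LPS-stimulated co-culture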
How it was run: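 Primary human endothelial cells and blood mononuclear cells, co-cultured with LPS, receive test chemical; PGE2 ELISA follows at 24 h, with SRB-stained parallel cultures flagging cytotoxicity.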

[4] = read-out: Macrophage colony-stimulating factor (MCSF), CSF1 (gene 1435); assay: BSK_LPS_MCSF: BioMAP Diversity Plus: LPS Assay for Macrophage colony-stimulating factor (MCSF) Biomarker Activity (AID 2283083)
How it was run: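 Bidirectional fit versus DMSO of ELISA-measured M-CSF in co-cultured human umbilical vein endothelial cells and PBMC, sampled 24 h after dosing.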

[5] = read-out: Vascular cell adhesion molecule 1 (VCAM1), VCAM1 (gene 7412); assay: BSK_LPS_VCAM1: BioMAP Diversity Plus: LPS Assay for Vascular cell adhesion molecule 1 (VCAM1) Biomarker Activity (AID 2283086)
How it was run: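 Measured by ELISA: VCAM-1 in LPS-activated HUVEC/PBMC co-cultures 24 h after treatment. Values reflect bidirectional fitting with DMSO as baseline.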

CD38, CD38 (gene 952) = assay: BSK_SAg_CD38: BioMAP Diversity Plus: SAg Assay for CD38 Biomarker Activity (AID 2283087)
How it was run: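 Measures CD38 on a human endothelial/PBMC co-culture driven by SEB and TSST-1, 24 h after compound exposure, using ELISA with fluorescence detection; DMSO defines baseline for bidirectional curve fitting.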

CD40, CD40 (gene 958) = assay: BSK_SAg_CD40: BioMAP Diversity Plus: SAg Assay for CD40 Biomarker Activity (AID 2283088)
How it was run: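 Endpoint derived by fitting increases or decreases versus DMSO controls. CD40 is detected by fluorescence ELISA in a human vascular co-culture of endothelium and PBMC at 24 h.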

CD69, CD69 (gene 969) = assay: BSK_SAg_CD69: BioMAP Diversity Plus: SAg Assay for CD69 Biomarker Activity (AID 2283089);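 for AC50: cell surface CD69 protein quantified by ELISA with fluorescence detection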
How it was run: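 ELISA, fluorescence read-out: CD69 on human umbilical vein endothelial cell + PBMC co-culture, 24 h post-dosing. Gain or loss of signal fitted bidirectionally against DMSO baseline.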

[6] = read-out: Tissue Factor, F3 (gene 2152); assay: BSK_LPS_TissueFactor: BioMAP Diversity Plus: LPS Assay for Tissue Factor Biomarker Activity (AID 2283084)
How it was run: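 Read-out: CD142 ELISA, 24 h. System: LPS-driven human endothelial/PBMC co-culture. Analysis: up- or down-signal fitted against DMSO.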

[7] = read-out: Tumor necrosis factor (Homo sapiens) (UniProt P01375); assay: BSK_LPS_TNFa: BioMAP Diversity Plus: LPS Assay for Tumour Necrosis Factor alpha (TNFa) Biomarker Activity (AID 2283085);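 for AC50: TNFa protein level quantified by ELISA in the co-culture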
How it was run: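 ELISA-based TNFa endpoint in a human endothelial–PBMC co-culture sampled 24 h post-exposure. Curves were fitted in both directions using DMSO as baseline of activity.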

Sequence of Tumor necrosis factor (Homo sapiens) (P01375 whole entry, looked up): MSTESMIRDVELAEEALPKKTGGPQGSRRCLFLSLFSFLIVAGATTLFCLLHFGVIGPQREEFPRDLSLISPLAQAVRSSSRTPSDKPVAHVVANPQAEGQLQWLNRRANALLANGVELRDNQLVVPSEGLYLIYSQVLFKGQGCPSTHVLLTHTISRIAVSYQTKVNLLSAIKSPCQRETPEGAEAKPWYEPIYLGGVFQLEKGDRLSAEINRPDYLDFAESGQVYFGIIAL

Row | SMILES | AC50 [1] | outcome [1] | AC50 [2] | outcome [2] | outcome [3] | outcome [4] | outcome [5] | outcome (CD38, CD38 (gene 952)) | outcome (CD40, CD40 (gene 958)) | outcome (CD69, CD69 (gene 969)) | outcome [6] | outcome [7] | AC50 [4] | AC50 [7] | AC50 [3] | AC50 (CD38, CD38 (gene 952)) | AC50 [5] | AC50 (CD40, CD40 (gene 958)) | AC50 (CD69, CD69 (gene 969)) | AC50 [6]
1 | O=S(=O)(OCC(F)(F)F)C(F)(F)C(F)(F)C(F)(F)C(F)(F)F | 30 µM (active) | inactive | 20.6 µM (active) | inactive | inactive | inactive | inactive | inactive | inactive | inactive |  |  |  |  |  |  |  |  |  | 
2 | FC(F)(F)C(F)(F)C(F)(F)C(F)(F)C(F)(F)C(F)(F)CC[Si](Cl)(Cl)Cl |  | inactive | 0.219 µM (active) | inactive | inactive | inactive | inactive | inactive | inactive | inactive | inactive |  |  |  |  |  |  |  |  | 
3 | OC(O)C(F)(F)C(F)(F)F |  | inactive |  | inactive | inactive | inactive | inactive | inactive | inactive | inactive | inactive |  |  |  |  |  |  |  |  | 
4 | O=C(O)CCC(F)(F)C(F)(F)C(F)(F)F |  | inactive |  | inactive | inactive | inactive | inactive | inactive | inactive | inactive |  | inactive |  |  |  |  |  |  |  | 
5 | CCN(CC)c1ccc(C=O)c(O)c1 |  | inactive |  | inactive | inactive | inactive | inactive | inactive | inactive | inactive | inactive | inactive |  |  |  |  |  |  |  | 
6 | FC(F)(F)C(F)(F)C(F)(F)CC1CO1 (configuration not stated) |  | inactive |  | inactive | inactive | inactive | inactive | inactive | inactive | inactive | inactive | inactive |  |  |  |  |  |  |  | 
7 | NC(=O)C(F)(F)C(F)(F)C(F)(F)C(F)(F)C(N)=O |  | inactive |  | inactive | inactive | inactive | inactive | inactive | inactive | inactive | inactive | inactive | 393 nM (active) |  |  |  |  |  |  | 
8 | OCC(F)(F)C(F)(F)C(F)(F)C(F)(F)C(F)(F)C(F)(F)CO |  | inactive |  | inactive | inactive | inactive | inactive | inactive | inactive | inactive |  | inactive |  | 1.9 µM (active) |  |  |  |  |  | 
9 | O=C(c1ccccc1)c1ccc(O)cc1O |  | inactive |  | inactive |  | inactive | inactive |  | inactive | inactive | inactive |  |  |  | 726 nM (active) | 20 µM (active) |  |  |  | 
10 | CO[Si](C)(CCC(F)(F)C(F)(F)C(F)(F)C(F)(F)C(F)(F)C(F)(F)F)OC |  | inactive |  | inactive | inactive | inactive | inactive | inactive | inactive | inactive | inactive | inactive |  |  |  |  |  |  |  | 
11 | NS(=O)(=O)C(F)(F)C(F)(F)C(F)(F)C(F)(F)C(F)(F)C(F)(F)F |  | inactive | 30 µM (active) | inactive |  | inactive |  | inactive |  |  | inactive | inactive |  |  | 10.7 µM (active) and 13.8 µM (active) | 43.9 µM (active) | 5.95 µM (active) and 46.8 µM (active) | 26.3 µM (active) and 30 µM (active) | 28.6 µM (active) and 32.5 µM (active) | 
12 | COC(F)(C(F)F)C(F)(F)F (configuration not stated) |  | inactive |  | inactive | inactive | inactive | inactive | inactive | inactive | inactive | inactive |  |  |  |  |  |  |  |  | 
13 | NC(=O)C(F)(F)C(F)(F)C(F)(F)C(F)F |  | inactive |  | inactive | inactive | inactive | inactive | inactive | inactive | inactive | inactive |  |  |  |  |  |  |  |  | 
14 | C=CC(=O)OCC(F)(F)C(F)(F)C(F)(F)C(F)(F)C(F)(F)C(F)(F)C(F)(F)C(F)F |  | inactive |  | inactive | inactive | inactive | inactive | inactive | inactive | inactive | inactive | inactive |  |  | 13900 nM (active) |  |  | 18.1 µM (active) |  | 
15 | OCCCC(F)(F)C(F)(F)C(F)(F)C(F)(F)C(F)(F)C(F)(F)C(F)(F)C(F)(F)F | 30 µM (active) and 6.25 µM (active) |  | 29.9 µM (active) and 44.8 µM (active) |  | inactive |  |  |  |  |  |  |  | 44.2 µM (active) and 22.5 µM (active) |  |  | 44.8 µM (active) and 26 µM (active) | 41.4 µM (active) and 23.6 µM (active) | 43.8 µM (active) and 45.5 µM (active) | 45.5 µM (active) and 46.7 µM (active) | 39.3 µM (active) and 23.2 µM (active)
16 | CCN(CCO)S(=O)(=O)C(F)(F)C(F)(F)C(F)(F)C(F)(F)C(F)(F)C(F)(F)C(F)(F)C(F)(F)F | 23.7 µM (active) and 5.83 µM (active) |  | 21.8 µM (active) | inactive | inactive | inactive |  |  |  | inactive |  | inactive | 7700 nM (active) |  |  | 35.9 µM (active) and 29.9 µM (active) | 30 µM (active) and 35.9 µM (active) | 22.8 µM (active) and 46 µM (active) | 9.85 µM (active) | 10.8 µM (active) and 15 µM (active)
